Test results as given in the supplement of paper PMC4466140.

Each binder was assayed against AgAbp1 (assay: SPOT peptide array binding signal intensity (averaged, normalized) (arbitrary units (background-subtracted, floor 0; scale differs between SH3 domains)); higher = stronger binding of the SH3 domain to the peptide).
Method in brief: (§1)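 Binding signal refers to normalized, background-subtracted spot intensity averaged over replicates, expressed in arbitrary units that differ between domains. GST-fused SH3 domains from four yeast species were incubated at 10 μg/ml overnight at 4°C on cellulose membranes of synthetic 15-mer peptides with cysteines replaced by serines. Bound protein was detected with anti-GST antibody, an HRP anti-mouse secondary and luminol, and quantified with Genespotter.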

Binder | SPOT peptide array binding signal intensity
PHNPSPFFPPPDFND | ≤ 0

The binders below were run against AgBbc1 in the same assay as above.
Method in brief: as §1

Binder | SPOT peptide array binding signal intensity
PHNPSPFFPPPDFND | 3

These binders were tested against AgBem1-D1 in the same assay as above.
Method in brief: as §1

Binder | SPOT peptide array binding signal intensity
PHNPSPFFPPPDFND | 16.5

What follows are binders tested against AgBzz1-D1 in the same assay as above.
Method in brief: as §1

Binder | SPOT peptide array binding signal intensity
PHNPSPFFPPPDFND | 5

What follows are binders tested against AgBzz1-D2 in the same assay as above.
Method in brief: as §1

Binder | SPOT peptide array binding signal intensity
PHNPSPFFPPPDFND | 22

Each binder was assayed against AgCyk3 in the same assay as above.
Method in brief: as §1

Binder | SPOT peptide array binding signal intensity
PHNPSPFFPPPDFND | ≤ 0

These binders were tested against AgFus1 in the same assay as above.
Method in brief: as §1

Binder | SPOT peptide array binding signal intensity
PHNPSPFFPPPDFND | ≤ 0

Each binder was assayed against AgHof1 in the same assay as above.
Method in brief: as §1

Binder | SPOT peptide array binding signal intensity
PHNPSPFFPPPDFND | ≤ 0

What follows are binders tested against AgHse1 in the same assay as above.
Method in brief: as §1

Binder | SPOT peptide array binding signal intensity
PHNPSPFFPPPDFND | 71

Each binder was assayed against AgLsb1 in the same assay as above.
Method in brief: as §1

Binder | SPOT peptide array binding signal intensity
PHNPSPFFPPPDFND | 3

Each binder was assayed against AgLsb4 in the same assay as above.
Method in brief: as §1

Binder | SPOT peptide array binding signal intensity
PHNPSPFFPPPDFND | ≤ 0

These binders were tested against AgMyo5 in the same assay as above.
Method in brief: as §1

Binder | SPOT peptide array binding signal intensity
PHNPSPFFPPPDFND | 610

The binders below were run against AgNbp2 in the same assay as above.
Method in brief: as §1

Binder | SPOT peptide array binding signal intensity
PHNPSPFFPPPDFND | 42

What follows are binders tested against AgRvs167 in the same assay as above.
Method in brief: as §1

Binder | SPOT peptide array binding signal intensity
PHNPSPFFPPPDFND | 0.667

The binders below were run against AgSho1 in the same assay as above.
Method in brief: as §1

Binder | SPOT peptide array binding signal intensity
PHNPSPFFPPPDFND | ≤ 0

These binders were tested against AgSla1-D1-D2 in the same assay as above.
Method in brief: as §1

Binder | SPOT peptide array binding signal intensity
PHNPSPFFPPPDFND | ≤ 0

The binders below were run against AgSla1-D3 in the same assay as above.
Method in brief: as §1

Binder | SPOT peptide array binding signal intensity
PHNPSPFFPPPDFND | ≤ 0

These binders were tested against CaAbp1-D1 in the same assay as above.
Method in brief: as §1

Binder | SPOT peptide array binding signal intensity
PHNPSPFFPPPDFND | 2

Each binder was assayed against CaAbp1-D2 in the same assay as above.
Method in brief: as §1

Binder | SPOT peptide array binding signal intensity
PHNPSPFFPPPDFND | 28

What follows are binders tested against CaBbc1 in the same assay as above.
Method in brief: as §1

Binder | SPOT peptide array binding signal intensity
PHNPSPFFPPPDFND | 14

The binders below were run against CaBem1-D1 in the same assay as above.
Method in brief: as §1

Binder | SPOT peptide array binding signal intensity
PHNPSPFFPPPDFND | ≤ 0

The binders below were run against CaBzz1-D1 in the same assay as above.
Method in brief: as §1

Binder | SPOT peptide array binding signal intensity
PHNPSPFFPPPDFND | 1.5

Each binder was assayed against CaBzz1-D2 in the same assay as above.
Method in brief: as §1

Binder | SPOT peptide array binding signal intensity
PHNPSPFFPPPDFND | 1.53e-05

Each binder was assayed against CaCyk3 in the same assay as above.
Method in brief: as §1

Binder | SPOT peptide array binding signal intensity
PHNPSPFFPPPDFND | 1

These binders were tested against CaFus1 in the same assay as above.
Method in brief: as §1

Binder | SPOT peptide array binding signal intensity
PHNPSPFFPPPDFND | 32.5

These binders were tested against CaHof1 in the same assay as above.
Method in brief: as §1

Binder | SPOT peptide array binding signal intensity
PHNPSPFFPPPDFND | ≤ 0

What follows are binders tested against CaHse1 in the same assay as above.
Method in brief: as §1

Binder | SPOT peptide array binding signal intensity
PHNPSPFFPPPDFND | 2

The binders below were run against CaLsb1 in the same assay as above.
Method in brief: as §1

Binder | SPOT peptide array binding signal intensity
PHNPSPFFPPPDFND | ≤ 0

The binders below were run against CaLsb4 in the same assay as above.
Method in brief: as §1

Binder | SPOT peptide array binding signal intensity
PHNPSPFFPPPDFND | 28

The binders below were run against CaMyo5 in the same assay as above.
Method in brief: as §1

Binder | SPOT peptide array binding signal intensity
PHNPSPFFPPPDFND | 112

Each binder was assayed against CaNbp2 in the same assay as above.
Method in brief: as §1

Binder | SPOT peptide array binding signal intensity
PHNPSPFFPPPDFND | 40.5

What follows are binders tested against CaRvs167 in the same assay as above.
Method in brief: as §1

Binder | SPOT peptide array binding signal intensity
PHNPSPFFPPPDFND | 0.333

Each binder was assayed against CaRvs167-3 in the same assay as above.
Method in brief: as §1

Binder | SPOT peptide array binding signal intensity
PHNPSPFFPPPDFND | ≤ 0

What follows are binders tested against CaSho1 in the same assay as above.
Method in brief: as §1

Binder | SPOT peptide array binding signal intensity
PHNPSPFFPPPDFND | 7.5

These binders were tested against CaSla1-D1-D2 in the same assay as above.
Method in brief: as §1

Binder | SPOT peptide array binding signal intensity
PHNPSPFFPPPDFND | ≤ 0

The binders below were run against CaSla1-D3 in the same assay as above.
Method in brief: as §1

Binder | SPOT peptide array binding signal intensity
PHNPSPFFPPPDFND | ≤ 0

Each binder was assayed against ScAbp1 in the same assay as above.
Method in brief: as §1

Binder | SPOT peptide array binding signal intensity
PHNPSPFFPPPDFND | ≤ 0

These binders were tested against ScBbc1 in the same assay as above.
Method in brief: as §1

Binder | SPOT peptide array binding signal intensity
PHNPSPFFPPPDFND | 0.5

What follows are binders tested against ScBem1-D1 in the same assay as above.
Method in brief: as §1

Binder | SPOT peptide array binding signal intensity
PHNPSPFFPPPDFND | ≤ 0

What follows are binders tested against ScBzz1-D1 in the same assay as above.
Method in brief: as §1

Binder | SPOT peptide array binding signal intensity
PHNPSPFFPPPDFND | ≤ 0

What follows are binders tested against ScBzz1-D2 in the same assay as above.
Method in brief: as §1

Binder | SPOT peptide array binding signal intensity
PHNPSPFFPPPDFND | 10.5

Each binder was assayed against ScCyk3 in the same assay as above.
Method in brief: as §1

Binder | SPOT peptide array binding signal intensity
PHNPSPFFPPPDFND | ≤ 0

These binders were tested against ScFus1 in the same assay as above.
Method in brief: as §1

Binder | SPOT peptide array binding signal intensity
PHNPSPFFPPPDFND | ≤ 0

These binders were tested against ScHof1 in the same assay as above.
Method in brief: as §1

Binder | SPOT peptide array binding signal intensity
PHNPSPFFPPPDFND | 0.25

The binders below were run against ScHse1 in the same assay as above.
Method in brief: as §1

Binder | SPOT peptide array binding signal intensity
PHNPSPFFPPPDFND | 5

What follows are binders tested against ScLsb1 in the same assay as above.
Method in brief: as §1

Binder | SPOT peptide array binding signal intensity
PHNPSPFFPPPDFND | ≤ 0

The binders below were run against ScLsb2 in the same assay as above.
Method in brief: as §1

Binder | SPOT peptide array binding signal intensity
PHNPSPFFPPPDFND | ≤ 0

The binders below were run against ScLsb3 in the same assay as above.
Method in brief: as §1

Binder | SPOT peptide array binding signal intensity
PHNPSPFFPPPDFND | ≤ 0

Each binder was assayed against ScLsb4 in the same assay as above.
Method in brief: as §1

Binder | SPOT peptide array binding signal intensity
PHNPSPFFPPPDFND | 1

What follows are binders tested against ScMyo3 in the same assay as above.
Method in brief: as §1

Binder | SPOT peptide array binding signal intensity
PHNPSPFFPPPDFND | 920

What follows are binders tested against ScMyo5 in the same assay as above.
Method in brief: as §1

Binder | SPOT peptide array binding signal intensity
PHNPSPFFPPPDFND | 613

Each binder was assayed against ScNbp2 in the same assay as above.
Method in brief: as §1

Binder | SPOT peptide array binding signal intensity
PHNPSPFFPPPDFND | 5

What follows are binders tested against ScPex13 in the same assay as above.
Method in brief: as §1

Binder | SPOT peptide array binding signal intensity
PHNPSPFFPPPDFND | 512

What follows are binders tested against ScRvs167 in the same assay as above.
Method in brief: as §1

Binder | SPOT peptide array binding signal intensity
PHNPSPFFPPPDFND | ≤ 0

What follows are binders tested against ScSho1 in the same assay as above.
Method in brief: as §1

Binder | SPOT peptide array binding signal intensity
PHNPSPFFPPPDFND | ≤ 0

Each binder was assayed against ScSla1-D1-D2 in the same assay as above.
Method in brief: as §1

Binder | SPOT peptide array binding signal intensity
PHNPSPFFPPPDFND | ≤ 0

What follows are binders tested against ScSla1-D3 in the same assay as above.
Method in brief: as §1

Binder | SPOT peptide array binding signal intensity
PHNPSPFFPPPDFND | 3

Each binder was assayed against SpAbp1-D1 in the same assay as above.
Method in brief: as §1

Binder | SPOT peptide array binding signal intensity
PHNPSPFFPPPDFND | 5

What follows are binders tested against SpBbc1 in the same assay as above.
Method in brief: as §1

Binder | SPOT peptide array binding signal intensity
PHNPSPFFPPPDFND | ≤ 0

Each binder was assayed against SpBzz1-D1 in the same assay as above.
Method in brief: as §1

Binder | SPOT peptide array binding signal intensity
PHNPSPFFPPPDFND | 30

The binders below were run against SpBzz1-D2 in the same assay as above.
Method in brief: as §1

Binder | SPOT peptide array binding signal intensity
PHNPSPFFPPPDFND | 1

What follows are binders tested against SpCyk3 in the same assay as above.
Method in brief: as §1

Binder | SPOT peptide array binding signal intensity
PHNPSPFFPPPDFND | ≤ 0

These binders were tested against SpHof1 in the same assay as above.
Method in brief: as §1

Binder | SPOT peptide array binding signal intensity
PHNPSPFFPPPDFND | ≤ 0

The binders below were run against SpHof1-2 in the same assay as above.
Method in brief: as §1

Binder | SPOT peptide array binding signal intensity
PHNPSPFFPPPDFND | ≤ 0

These binders were tested against SpHof1-3 in the same assay as above.
Method in brief: as §1

Binder | SPOT peptide array binding signal intensity
PHNPSPFFPPPDFND | ≤ 0

These binders were tested against SpHse1 in the same assay as above.
Method in brief: as §1

Binder | SPOT peptide array binding signal intensity
PHNPSPFFPPPDFND | 69.8

The binders below were run against SpLsb1 in the same assay as above.
Method in brief: as §1

Binder | SPOT peptide array binding signal intensity
PHNPSPFFPPPDFND | 18

The binders below were run against SpLsb4 in the same assay as above.
Method in brief: as §1

Binder | SPOT peptide array binding signal intensity
PHNPSPFFPPPDFND | ≤ 0

These binders were tested against SpMyo1 in the same assay as above.
Method in brief: as §1

Binder | SPOT peptide array binding signal intensity
PHNPSPFFPPPDFND | 118

Each binder was assayed against SpNbp2 in the same assay as above.
Method in brief: as §1

Binder | SPOT peptide array binding signal intensity
PHNPSPFFPPPDFND | 3

These binders were tested against SpPex13 in the same assay as above.
Method in brief: as §1

Binder | SPOT peptide array binding signal intensity
PHNPSPFFPPPDFND | ≤ 0

What follows are binders tested against SpRvs167 in the same assay as above.
Method in brief: as §1

Binder | SPOT peptide array binding signal intensity
PHNPSPFFPPPDFND | 3.33

These binders were tested against SpSla1-D1-D2 in the same assay as above.
Method in brief: as §1

Binder | SPOT peptide array binding signal intensity
PHNPSPFFPPPDFND | ≤ 0

The binders below were run against SpSla1-D3 in the same assay as above.
Method in brief: as §1

Binder | SPOT peptide array binding signal intensity
PHNPSPFFPPPDFND | ≤ 0
